In PubChem BioAssay AID1159580 (chemical genetic matrix, 2015):
The whole screen tested about 5,500 compounds, of which about 2,000 (36%) were called active. About 18% were inconclusive and are not listed. Rule as the data show it: active = normalized growth mostly below about 0.91 (no sharp cut-off); inconclusive = no clear call, values can overlap the other calls; inactive = mostly above about 0.92. Some of the results follow.

Assay: chemical genetic growth profiling, strain panel (AID 1159580);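 also: tested at 20 µM; growth read once vehicle control cultures reached saturation at 30 °C; 1 = growth at the plate median or of vehicle wells; lower values mean less growth of the strain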
Settings: S. cerevisiae deletion strains, growth OD

Measured: normalized growth

Cc1ccc(/C=C2\CSc3ccc(F)cc3C2=O)cc1
active: locus YHR030C, strain SLT2, hits give low values 0.706 | locus YLR113W, strain HOG1, hits give low values 0.697 | locus YPL256C, strain CLN2, hits give low values 0.831
inactive: locus YAR019C, strain CDC15, hits give low values 0.942 | locus YBL105C, strain PKC1, hits give low values 0.955 | locus YBR135W, strain CKS1, hits give low values 0.953 | locus YBR136W, strain MEC1, hits give low values 0.953 | locus YBR160W, strain CDC28, hits give low values 0.959 | locus YDL017W, strain CDC7, hits give low values 0.958 | locus YDL028C, strain MPS1, hits give low values 0.932 | locus YDL101C, strain DUN1, hits give low values 0.971 | locus YDL108W, strain KIN28, hits give low values 0.93 | locus YDL132W, strain cdc53, hits give low values 0.937 | locus YDL214C, strain PRR2, hits give low values 0.892 | locus YDR052C, strain DBF4, hits give low values 0.972 | locus YDR054C, strain cdc34, hits give low values 0.94 | locus YDR226W, strain ADK1, hits give low values 0.952 | locus YDR477W, strain SNF1, hits give low values 0.892 | locus YER123W, strain YCK3, hits give low values 0.864 | locus YER133W, strain GLC7, hits give low values 0.902 | locus YFL009W, strain cdc4, hits give low values 0.904 | locus YFL029C, strain CAK1, hits give low values 0.946 | locus YFR003C, strain YPI1, hits give low values 0.954 | locus YFR019W, strain FAB1, hits give low values 0.934 | locus YFR028C, strain CDC14, hits give low values 0.935 | locus YGR040W, strain KSS1, hits give low values 0.889 | locus YGR052W, strain FMP48, hits give low values 0.91 | locus YGR092W, strain DBF2, hits give low values 0.86 | locus YHR079C, strain IRE1, hits give low values 0.856 | locus YHR082C, strain KSP1, hits give low values 0.915 | locus YHR205W, strain SCH9, hits give low values 0.845 | locus YIL147C, strain SLN1, hits give low values 0.953 | locus YJL095W, strain BCK1, hits give low values 0.859 | locus YJL128C, strain PBS2, hits give low values 0.888 | locus YJL157C, strain FAR1, hits give low values 0.906 | locus YJR016C, strain ILV3, hits give low values 0.956 | locus YJR066W, strain TOR1 (second series), hits give low values 0.869 | locus YJR066W, strain TOR1, hits give low values 0.862 | locus YKL048C, strain ELM1, hits give low values 0.92 | locus YKL067W, strain YNK1, hits give low values 0.885 | locus YKL101W, strain HSL1, hits give low values 0.895 | locus YKL193C, strain SDS22, hits give low values 0.938 | locus YKL203C, strain TOR2, hits give low values 0.985 | locus YLR133W, strain CKI1, hits give low values 0.915 | locus YLR403W, strain SFP1, hits give low values 0.898 | locus YML070W, strain DAK1, hits give low values 0.882 | locus YMR001C, strain CDC5, hits give low values 0.944 | locus YMR205C, strain PFK2 (second series), hits give low values 0.911 | locus YMR277W, strain FCP1, hits give low values 0.923 | locus YNL006W, strain LST8, hits give low values 0.952 | locus YNL020C, strain ARK1, hits give low values 0.915 | locus YNL161W, strain CBK1, hits give low values 0.955 | locus YNL183C, strain NPR1, hits give low values 0.903 | locus YNL207W, strain RIO2, hits give low values 0.945 | locus YNL222W, strain SSU72, hits give low values 0.937 | locus YNL307C, strain MCK1 (second series), hits give low values 0.85 | locus YOL078W, strain AVO1, hits give low values 0.945 | locus YOL136C, strain PFK27, hits give low values 0.881 | locus YOR061W, strain CKA2, hits give low values 0.887 | locus YOR119C, strain RIO1, hits give low values 0.932 | locus YOR231W, strain MKK1, hits give low values 0.835 | locus YOR329C, strain SCD5, hits give low values 0.956 | locus YPL031C, strain PHO85, hits give low values 0.896 | locus YPL153C, strain RAD53, hits give low values 0.888 | locus YPL204W, strain HRR25, hits give low values 0.876 | locus YPL209C, strain IPL1, hits give low values 0.952 | locus YPR025C, strain CCL1, hits give low values 0.958 | locus YPR106W, strain ISR1, hits give low values 0.952 | locus YPR111W, strain DBF20, hits give low values 0.916 | strain NNK1, hits give low values 0.946 | strain TSCII, hits give low values 0.942
